# Values joined by “and” are separate entries in the source; they are usually repeats but may differ in a detail not shown here. Identical values can stand only once. The list shows a part of the results. Active and inactive are the calls of the source. No rule for the calls is given here.
# Target: Lethal factor (Bacillus anthracis) (UniProt P15917)
# Experiment: anthrax lethal factor cleavage blockers – biochemical, multiplex microsphere, cherry pick 1, confirmation (AID 602142)
# Details: multiplex microsphere protease cleavage assay, LF; at 10 µM; stronger effect = higher value
# Sequence of Lethal factor (Bacillus anthracis) (P15917 whole entry, looked up): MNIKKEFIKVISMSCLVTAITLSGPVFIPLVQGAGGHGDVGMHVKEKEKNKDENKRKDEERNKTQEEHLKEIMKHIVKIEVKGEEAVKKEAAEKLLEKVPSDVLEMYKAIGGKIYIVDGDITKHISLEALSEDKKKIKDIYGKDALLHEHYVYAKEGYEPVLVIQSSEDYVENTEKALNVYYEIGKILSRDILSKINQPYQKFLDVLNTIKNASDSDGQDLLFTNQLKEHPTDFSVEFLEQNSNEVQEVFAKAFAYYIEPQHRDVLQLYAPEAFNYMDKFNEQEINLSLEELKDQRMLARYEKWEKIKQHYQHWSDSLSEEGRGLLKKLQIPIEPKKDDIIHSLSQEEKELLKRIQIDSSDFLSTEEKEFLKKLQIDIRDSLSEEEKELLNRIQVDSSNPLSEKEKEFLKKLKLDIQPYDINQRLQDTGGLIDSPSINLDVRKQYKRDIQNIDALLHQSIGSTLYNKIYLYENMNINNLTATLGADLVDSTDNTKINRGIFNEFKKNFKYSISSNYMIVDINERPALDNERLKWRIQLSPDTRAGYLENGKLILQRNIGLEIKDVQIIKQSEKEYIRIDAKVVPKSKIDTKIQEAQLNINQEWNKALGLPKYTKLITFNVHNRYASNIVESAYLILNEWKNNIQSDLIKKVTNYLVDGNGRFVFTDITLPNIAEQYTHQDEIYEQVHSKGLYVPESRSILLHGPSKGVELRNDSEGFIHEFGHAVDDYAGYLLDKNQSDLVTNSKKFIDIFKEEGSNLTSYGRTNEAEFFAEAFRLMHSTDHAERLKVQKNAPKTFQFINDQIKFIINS
row,Compound,inhibition
1,COc1ccc(N(CC(=O)NCCSCc2cccc(Cl)c2)S(C)(=O)=O)cc1,-1.8% (inactive)
2,OC(c1ccc(Cl)cc1)C(CN1CCOCC1)c1ccccc1 (configuration not stated),3.2% (inactive)
3,COc1ccc(C2CC(c3cccs3)=NN2c2nc(C)c(C(C)=O)s2)cc1OC (configuration not stated),10.5% (inactive) and 15.1% (inactive)
4,COc1ccc(Br)cc1CNCCc1cccc(Cl)c1,3.2% (inactive)
5,Brc1ccc2ncnc(NCc3cccnc3)c2c1,-1.9% (inactive)
6,COCCn1nnnc1C(c1cc2ccc(OC)cc2[nH]c1=O)N1CCc2ccccc2C1 (configuration not stated),-6.3% (inactive)
7,O=C(Nc1nnc(CCc2ccccc2)s1)C1CCCO1 (configuration not stated),2.9% (inactive)
8,Cc1cc(S(=O)(=O)NC2CCCC2)ccc1-n1cnnn1,-3.6% (inactive)
9,CCOCCn1c(-c2ccccc2)nc2ccccc21,-0.9% (inactive)
10,Cc1c(NC(=O)c2cccnc2)c(=O)n(-c2ccccc2)n1C,4.2% (inactive)
11,CCCN1C2CCCC1CC(NC(=O)c1cccc(OC)c1)C2 (configuration not stated),3.1% (inactive)
12,CCOc1nnc(C)c2c(C)n(-c3cccc(Cl)c3)nc12,3.5% (inactive)
13,Cc1ccc2[nH]cc(CCNC(=O)C3CCCCC3)c2c1,3.7% (inactive)
14,CCOc1ccc(NC(=O)CC(Cc2ccc(Cl)cc2)C(=O)O)cc1 (configuration not stated),2.3% (inactive)
15,COc1ccccc1-n1c(-c2cc(-c3ccco3)[nH]n2)n[nH]c1=S,2.2% (inactive)
16,Cc1onc(-c2ccccc2Cl)c1C(=O)NCCn1ccc2ccccc21,4.3% (inactive)
17,Cc1ccc(-c2nc(-c3cccnc3)sc2CC(=O)Nc2ccc(C)c(Cl)c2)cc1,1.7% (inactive)
18,CCOCC(=O)NCc1ccc2c(c1)cc(C)n2C,-1% (inactive)
19,O=S(=O)(NC1CCCCC1N1CCC(O)CC1)c1ccc(Cl)cc1 (configuration not stated),-1.6% (inactive)
20,COC(=O)CN(c1nc(C)c(Cl)c(OC)n1)S(=O)(=O)c1ccc(C)cc1,2.2% (inactive)
21,CC1CCc2c(sc3nc4n(c(=O)c23)CCS4)C1 (configuration not stated),3.6% (inactive)
22,COc1ccccc1C1CCN(C(=S)Nc2ccc(Br)cc2)CC1,1.5% (inactive)

# Source: PubChem BioAssay AID602142 (NMMLSC, 2011)
